Experimental data taken from PubChem BioAssay AID1159580 (chemical genetic matrix, 2015).
The campaign covered roughly 5,500 compounds. About 2,000 (36%) were called active. Another 18% or so got no clear call; they are omitted. Rule as the data show it: active = normalized growth mostly below about 0.91 (no sharp cut-off); inconclusive = no clear call, values can overlap the other calls; inactive = mostly above about 0.92. This is one part of the list.

Assay: chemical genetic growth profiling, strain panel (AID 1159580);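 also: tested at 20 µM; growth read once vehicle control cultures reached saturation at 30 °C; 1 = growth at the plate median or of vehicle wells; lower values mean less growth of the strain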
Conditions: S. cerevisiae deletion strains, growth OD

Measured: normalized growth

NCCCCNS(=O)(=O)c1cccc2c(Cl)cccc12
inactive: locus YAL013W, strain DEP1, active compounds read low 1.01 | locus YAL040C, strain CLN3, active compounds read low 1.02 | locus YDR363W, strain ESC2, active compounds read low 1.01 | locus YER002W, strain NOP16, active compounds read low 1.01 | locus YGR078C, strain PAC10, active compounds read low 1.01 | locus YGR229C, strain SMI1, active compounds read low 1.04 | locus YJR075W, strain HOC1, active compounds read low 0.989 | locus YMR263W, strain SAP30, active compounds read low 1.01 | locus YNL153C, strain GIM3, active compounds read low 0.993 | locus YNL175C, strain NOP13, active compounds read low 1 | locus YNL197C, strain WHI3, active compounds read low 1 | locus YNL224C, strain SQS1, active compounds read low 0.995 | locus YOR083W, strain WHI5 (second series), active compounds read low 1.02 | locus YPL055C, strain LGE1, active compounds read low 1.01

N=c1ccc2nc3c(Cl)c4c(c(Cl)c3oc-2c1S(=O)(=O)O)Nc1ccc(N)c(S(=O)(=O)O)c1O4
inactive: locus YAR019C, strain CDC15, active compounds read low 1.01 | locus YBL105C, strain PKC1, active compounds read low 1.01 | locus YBR135W, strain CKS1, active compounds read low 1.01 | locus YBR136W, strain MEC1, active compounds read low 1.01 | locus YBR160W, strain CDC28, active compounds read low 1.01 | locus YDL017W, strain CDC7, active compounds read low 1.02 | locus YDL028C, strain MPS1, active compounds read low 1.01 | locus YDL101C, strain DUN1, active compounds read low 1.01 | locus YDL108W, strain KIN28, active compounds read low 1.01 | locus YDL132W, strain cdc53, active compounds read low 1 | locus YDL214C, strain PRR2, active compounds read low 1.02 | locus YDR052C, strain DBF4, active compounds read low 1.01 | locus YDR054C, strain cdc34, active compounds read low 1 | locus YDR226W, strain ADK1, active compounds read low 0.993 | locus YDR477W, strain SNF1, active compounds read low 1.01 | locus YER123W, strain YCK3, active compounds read low 1.01 | locus YER133W, strain GLC7, active compounds read low 0.992 | locus YFL009W, strain cdc4, active compounds read low 0.997 | locus YFL029C, strain CAK1, active compounds read low 1 | locus YFR003C, strain YPI1, active compounds read low 1.01 | locus YFR019W, strain FAB1, active compounds read low 0.993 | locus YFR028C, strain CDC14, active compounds read low 1.01 | locus YGR040W, strain KSS1, active compounds read low 1.02 | locus YGR052W, strain FMP48, active compounds read low 1.09 | locus YGR092W, strain DBF2, active compounds read low 1.03 | locus YHR030C, strain SLT2, active compounds read low 0.962 | locus YHR079C, strain IRE1, active compounds read low 0.995 | locus YHR082C, strain KSP1, active compounds read low 1.16 | locus YHR205W, strain SCH9, active compounds read low 1 | locus YIL147C, strain SLN1, active compounds read low 1.01 | locus YJL095W, strain BCK1, active compounds read low 1.06 | locus YJL128C, strain PBS2, active compounds read low 1 | locus YJL157C, strain FAR1, active compounds read low 0.994 | locus YJR016C, strain ILV3, active compounds read low 1.02 | locus YJR066W, strain TOR1 (second series), active compounds read low 0.981 | locus YJR066W, strain TOR1, active compounds read low 1.14 | locus YKL048C, strain ELM1, active compounds read low 1.01 | locus YKL067W, strain YNK1, active compounds read low 1.01 | locus YKL101W, strain HSL1, active compounds read low 1.02 | locus YKL193C, strain SDS22, active compounds read low 1.01 | locus YKL203C, strain TOR2, active compounds read low 1.06 | locus YLR113W, strain HOG1, active compounds read low 1.06 | locus YLR133W, strain CKI1, active compounds read low 1.01 | locus YLR403W, strain SFP1, active compounds read low 0.975 | locus YML070W, strain DAK1, active compounds read low 1.02 | locus YMR001C, strain CDC5, active compounds read low 1.01 | locus YMR205C, strain PFK2 (second series), active compounds read low 1.02 | locus YMR277W, strain FCP1, active compounds read low 1.01 | locus YNL006W, strain LST8, active compounds read low 1 | locus YNL020C, strain ARK1, active compounds read low 1.02 | locus YNL161W, strain CBK1, active compounds read low 0.998 | locus YNL183C, strain NPR1, active compounds read low 1.11 | locus YNL207W, strain RIO2, active compounds read low 1.02 | locus YNL222W, strain SSU72, active compounds read low 1.01 | locus YNL307C, strain MCK1 (second series), active compounds read low 1.01 | locus YOL078W, strain AVO1, active compounds read low 1.01 | locus YOL136C, strain PFK27, active compounds read low 1 | locus YOR061W, strain CKA2, active compounds read low 1.02 | locus YOR119C, strain RIO1, active compounds read low 1.08 | locus YOR231W, strain MKK1, active compounds read low 1.04 | locus YOR329C, strain SCD5, active compounds read low 1.01 | locus YPL031C, strain PHO85, active compounds read low 1.01 | locus YPL153C, strain RAD53, active compounds read low 1.01 | locus YPL204W, strain HRR25, active compounds read low 1 | locus YPL209C, strain IPL1, active compounds read low 1.01 | locus YPL256C, strain CLN2, active compounds read low 0.998 | locus YPR025C, strain CCL1, active compounds read low 1.01 | locus YPR106W, strain ISR1, active compounds read low 1.02 | locus YPR111W, strain DBF20, active compounds read low 1 | strain NNK1, active compounds read low 1.03 | strain TSCII, active compounds read low 1
